# Compounds with a hit are over-represented: about 1.5% of the library has one in this group of screens.
# sEH inh: inhibitors of human soluble epoxide hydrolase. inhibition, % at 2 µM. recombinant human sEH enzymatic activity assay. AID 707. 91,000 tested, 0.34% active; in the data active = inhibition above about 80%
# Target sequence (P34913 whole entry, looked up): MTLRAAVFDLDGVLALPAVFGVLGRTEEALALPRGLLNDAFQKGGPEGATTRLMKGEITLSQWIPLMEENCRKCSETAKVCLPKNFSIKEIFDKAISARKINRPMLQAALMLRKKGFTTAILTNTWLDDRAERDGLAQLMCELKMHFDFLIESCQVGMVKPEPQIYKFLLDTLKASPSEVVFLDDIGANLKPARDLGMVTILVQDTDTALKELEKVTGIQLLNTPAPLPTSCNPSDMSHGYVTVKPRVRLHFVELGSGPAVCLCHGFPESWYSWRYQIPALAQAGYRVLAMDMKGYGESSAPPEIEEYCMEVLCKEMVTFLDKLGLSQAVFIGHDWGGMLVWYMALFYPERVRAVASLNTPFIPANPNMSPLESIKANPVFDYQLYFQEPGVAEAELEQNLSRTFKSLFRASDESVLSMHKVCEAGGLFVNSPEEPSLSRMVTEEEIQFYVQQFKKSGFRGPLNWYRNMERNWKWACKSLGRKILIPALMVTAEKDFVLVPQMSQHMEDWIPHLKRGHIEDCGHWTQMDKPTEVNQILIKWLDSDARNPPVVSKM
# sEH activator: increases human soluble epoxide hydrolase activity; purified human sEH enzymatic activity, activator screen; AID 717; 91,000 tested, 0.04% active; P34913; activation, % at 2 µM; in the data active = activation above about 37%
# BAP1 inh: human BAP1 deubiquitinase inhibition; Q92560; recombinant BAP1, Ub-AMC hydrolysis fluorescence kinetic; active compounds read low; calls only at 20 µM; 72,000 tested, 0.48% active;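 active = activity remaining at or below 50% of control, provided the compound also passes the data quality filters; inactive = the rest, including low values that fail the filters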
# PLAP activator: activators of human placental alkaline phosphatase | P05187 | purified PLAP enzyme, luminescent substrate read-out; active compounds read high | activation fold at 20 µM | 96,000 tested, 1.2% active | AID 696; in the data active = activation fold above about 2
# Numbers stand for hits; - = inactive; . = not tested or not shown; + = active, no number.
SMILES,sEH inh,sEH activator,BAP1 inh,PLAP activator
O=C(Nc1ccc(F)cc1)c1ccc([N+](=O)[O-])cc1Cl,.,.,-,.
COc1ccc(CCNC(=O)c2cc(-c3ccc(C)c(C)c3O)n[nH]2)cc1OC,-,-,.,2.1
CCOc1ccc(NC(=O)N2CCC(c3ccc(C)cc3)C2)cc1 (stereo unspecified),82,-,.,-
CN1CC(=O)NC1=NC(=O)C12CC3CC(CC(C3)C1)C2,-,-,-,2.6
CCOC(=O)N1CCC(NC(=O)C2CCN(C(=O)N3CCOc4ccccc43)CC2)CC1,-,-,-,2.1
CO/N=C/NC(=O)NOCc1ncc(C(F)(F)F)cc1Cl,-,-,.,-
CC1=CC(C)(C)N(C(=O)C(C)N2C(=O)c3ccccc3C2=O)c2cc(C)ccc21 (stereo unspecified),.,.,-,.
CCCc1[nH]nc2c1C(c1ccc(OC)c(Cn3nnc4ccccc43)c1)C(C#N)=C(N)O2 (stereo unspecified),-,-,-,-
O=C1CC(Sc2nnc(-c3ccccc3O)o2)C(=O)N1c1ccccc1 (stereo unspecified),.,.,-,-
Cc1cccnc1NCc1ccc(O)c2ncccc12,-,-,-,2.6
CC(=O)NC(=O)c1cc2ccccc2oc1=Nc1cccc2ccccc12,.,.,-,.
O=C(NNC1=C(C(=O)C(F)(F)F)CCC1)c1ccccc1O,-,-,.,-
O=C(NC1CCCCC1)C1CCN(S(=O)(=O)N2CCCCCC2)CC1,-,-,-,-
Cc1ccc(C(=O)NNC(=O)C2CCN(Cc3ccccc3)CC2)cc1,-,-,.,2.1
O=C(c1cc2ccccc2o1)c1cccs1,-,-,-,-
CCc1c(C)nc2cc(-c3ccc(OC)c(OC)c3)nn2c1NCC1CC1,-,-,.,2
COc1ccccc1C1CN(c2ccc(F)cc2F)N=C1c1cccs1 (stereo unspecified),-,38,.,-
CN(C)Cc1nc2c(c(=O)[nH]1)C(C)(C)Cc1ccccc1-2,-,-,.,2.3
Cc1ccccc1-n1c(SCc2ccccn2)nc2n[nH]c(C)c2c1=N,-,-,-,2.3
Cc1sc(NC(=O)c2cc3ccccc3oc2=O)nc1-c1ccccc1,.,.,-,.
N/C(=N\c1nc2ccccc2o1)NC(=O)c1ccc([N+](=O)[O-])c(Cl)c1,.,.,-,.
COc1ccc(S(=O)(=O)Nc2cc3c(C(C)=O)c(C)oc3c3ccccc23)cc1,-,-,.,2
CCOC(=O)c1c(NC(=O)C(C)C)sc(C(C)=O)c1C,.,.,-,.
O=C(CSc1nnc(Cc2ccc3c(c2)OCO3)n1C1CCCCC1)NC1CCCC1,-,-,.,.
O=C(CSc1nnc(-c2csc3c2CCCC3)o1)Nc1ccccc1,-,-,-,2
SMILES,sEH inh,sEH activator,BAP1 inh,PLAP activator
COc1ccc(CCNC(=O)c2cc(-c3cc(C)ccc3O)n[nH]2)cc1OC,-,-,.,2.9
O=C(O)c1cccc(N2C(=O)C3C(C2=O)C2C=CC3C23CC3)c1 (stereo unspecified),.,.,-,.
COC(=O)C1=C(C)N(C)C(=O)NC1c1cc(Br)c(O)c(OC)c1 (stereo unspecified),.,.,-,.
N#CC1=C(S)N=C(N)C(c2nc(-c3ccccc3)cs2)C12CCCCC2 (stereo unspecified),-,-,.,2.2
CCOc1ccccc1NC(=O)CCSc1nc2n[nH]c(C)c2c(=N)n1-c1ccccc1Cl,.,.,-,-
c1ccc(-c2nnc(-c3ccccn3)nc2NC2CCCCC2)cc1,-,-,.,2.4
N#CCc1ccc(NC(=O)c2cccs2)cc1,.,.,-,.
CC(C)(C)c1ccccc1OCC(=O)NC(c1ccccc1)c1ccccc1,.,.,-,.
O=C(NC1CCCCC1)NC1CC2CCC(C1)N2Cc1nnnn1Cc1ccc2c(c1)OCO2 (stereo unspecified),95,-,.,-
O=C(CN1CCOc2ccccc21)NC1CCCCCCC1,86,-,-,.
Cc1ccc(C2C3=C(CC(C)(C)CC3=O)N(CCN3CCOCC3)C3=C2C(=O)CC(C)(C)C3)cc1,.,.,.,2.1
CCCCN(CCCNC(=O)c1ccc2nc(N3CCOCC3)sc2c1)Cc1ccccc1,-,-,.,2.2
O=C(NC1(C(F)(F)F)NC(=O)N(Cc2ccccc2)C1=O)c1cccnc1 (stereo unspecified),-,-,.,-
COc1ccc(NC(=O)NCCN2CCN(c3cccc(Cl)c3)CC2)cc1,.,.,-,-
COc1ccc2c(C)nc(Nc3nc(C)cc(=O)[nH]3)nc2c1,-,-,-,.
O=c1oc2c(CN3CCCCC3)c(O)ccc2cc1-c1nc2ccccc2[nH]1,.,.,-,2.2
Cc1ccc(SCc2[nH]nc3c2C2(C(=O)Nc4ccc(F)cc42)C(C#N)=C(N)O3)cc1 (stereo unspecified),-,-,.,2
O=C1c2ccccc2CC1Sc1nnc(-c2ccccn2)o1 (stereo unspecified),-,-,-,2.6
CCOc1cccc(-c2nn3c(-c4cc(C)[nH]n4)nnc3s2)c1,-,-,-,2.4
COC(=O)C1=C(C(=O)OC)SC(=C2C(=S)C(C)(C)N(C(=O)c3ccccc3)c3cc(OC)ccc32)S1,.,.,-,.
Cc1ccc(-c2csc(C3C(N)=NC(S)=C(C#N)C34CCCCC4)n2)cc1 (stereo unspecified),-,-,.,2.4
O=C(O)c1ccc(CSc2ncn[nH]2)cc1,-,-,-,-
CCc1ccc(N2CC(C(=O)Nc3ccc(C)c(S(=O)(=O)N4CCOCC4)c3)CC2=O)cc1 (stereo unspecified),-,-,.,2
COc1ccc(NC(=O)NCCCN2CCN(c3cc(C)ccc3C)CC2)cc1,.,.,-,2
Cc1n[nH]c(C)c1N1C(=O)c2cccc3c([N+](=O)[O-])ccc(c23)C1=O,.,.,-,.
SMILES,sEH inh,sEH activator,BAP1 inh,PLAP activator
CC(=O)c1sc(Nc2nc3ccc(F)cc3s2)nc1C,-,-,-,2.3
FC(F)(F)c1cnc(Oc2ccccc2-c2nnco2)c(Cl)c1,-,-,.,2.3
COc1ccc(CSC(=N)N)cc1[N+](=O)[O-],-,-,.,2.7
Cc1ccc(NC(=O)CCC(=O)NNC(=O)c2cccs2)cc1C,-,-,.,2
COc1ccc(C(=O)CSc2ncn[nH]2)cc1OC,-,-,-,2.1
COc1ccccc1OCc1ccc(C(=O)N2N=C(C(F)F)CC2(O)C(F)F)o1 (stereo unspecified),-,-,.,-
CCOc1ccc(NS(=O)(=O)CC(C)C)cc1,.,.,-,.
CCc1nc2nc(C)cc(Nc3cccc(C(F)(F)F)c3)n2n1,.,.,-,2.4
O=C(c1ccccc1)c1ccc2nc[nH]c2c1,-,-,-,2
O=c1[nH]cnc2scc(C3COc4ccccc4O3)c12 (stereo unspecified),.,.,-,2.1
COc1ccc(NC(=O)C(=O)N/N=C/c2cc(C)n(-c3cccc(Cl)c3Cl)c2C)c(OC)c1,-,-,.,2
O=C(NC1CCCC1)c1ccc2nc[nH]c2c1,-,-,-,-
Cc1c(-n2c(=O)c3ccccc3c3ccccc3c2=O)cccc1[N+](=O)[O-],.,.,-,.
Cc1cc(=O)oc2ccc(Oc3ccc(C#N)cc3[N+](=O)[O-])cc12,.,.,-,.
O=C(CCSc1ccc(Cl)cc1)NC1CCCCC1,-,-,.,-
Cc1cc2ncc(-c3ccc(Cl)cc3)c(N)n2n1,-,-,-,2
COC(=O)c1ccc(S(=O)(=O)N(Cc2cc3cc4c(cc3[nH]c2=O)OCO4)C2CCCCC2)cc1,.,.,+,-
Nc1ncnc2nc(SCc3ccc(Cl)cc3Cl)[nH]c12,-,-,.,2.3

# High-throughput results deposited in PubChem BioAssay by several laboratories.
